Structures are written as SMILES. Calls of active or inactive are those of the source.

Data on six compounds can be found in PubChem BioAssay.

Assay [1] concerns Plasmodium falciparum Sir2 (PF13_0152, Sir2A). The assay is described as follows: Plasmodium falciparum Sir2A binding compounds – biochemical, small-molecule microarray, 635 nm fluorescence, primary screen (AID 1098).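 Note: score merges spot fluorescence intensity with its signal-to-noise ratio.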 To be noted: fluorescence 635 nm, higher = more signal.
Assay [2] can be described thus: probe aDKK1 binding to arrayed compounds – biochemical, biotinylated probe, 635/667 nm fluorescence, primary screen (AID 1099).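 Note: score merges 667nm spot fluorescence with signal to noise across triplicate slides.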 The following applies: small-molecule microarray, higher = more signal.
Assay [3] can be described thus: probe aCHRDL2 binding to arrayed compounds – biochemical, biotinylated probe, 635/667 nm fluorescence, primary screen (AID 1100). To be noted: small-molecule microarray, higher = more signal.
Assay [4] is described as follows: change in splice reporter luminescence, either direction, cell-based, HEK293, spliceosome inhibition project, primary screen (AID 1101).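 Note: HEK293 cells carrying a splicing-competent luciferase reporter gene; test concentration not given here.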 The following applies: HEK293 splicing luciferase reporter, 24 h, higher = more signal, called active from +8 up or from −8 down. Background: Reporter assays use an easily measured gene product as a stand-in for the process of interest.

Assay [5] deals with Fibroblast growth factor 10 (Homo sapiens) (UniProt O15520). Briefly: compounds binding fibroblast growth factor 10 – biochemical, small-molecule microarray, 635 nm fluorescence, primary screen (AID 1102). The following applies: FGF10 binding, fluorescence 635 nm, higher = more signal.
Assay [6] concerns glycogen synthase kinase-3 (GSK3A per assay name; protocol says GSK3B). The assay is described as follows: compounds binding glycogen synthase kinase-3 – biochemical, small-molecule microarray, 635 nm fluorescence, GSK3A, primary screen (AID 1103). Note: the record names both GSK3A and GSK3B. The following applies: fluorescence 635 nm, higher = more signal.
Assay [7] deals with Epidermal growth factor receptor (Homo sapiens) (UniProt P00533). The assay is described as follows: compounds binding epidermal growth factor receptor – biochemical, small-molecule microarray, 635 nm fluorescence, primary screen (AID 1104).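 Note: score merges 667 nm emission intensity with spot signal to noise over triplicate slides.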 The following applies: EGFR binding, higher = more signal.
Assay [8] addresses Follistatin-related protein 3 (Homo sapiens) (UniProt O95633). Briefly: compounds binding follistatin-related protein 3 – biochemical, small-molecule microarray, 635 nm fluorescence, primary screen (AID 1105).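 Note: score merges emission near 667 nm and signal to noise per printed spot across three slides.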 The following applies: FSTL3 binding, higher = more signal.
In assay [9] the target is Dickkopf-related protein 1 (Homo sapiens) (UniProt O94907). The assay is described as follows: small molecules binding DKK1 protein – biochemical, small-molecule microarray, 635 nm fluorescence scan, primary screen (AID 1106).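 Note: score merges emission near 667 nm with signal to noise over three replicate slides.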 To be noted: higher = more signal.
For assay [10], the system named is Inhibin beta A chain (activin A). Briefly: small molecules binding activin A – biochemical, small-molecule microarray, 635 nm fluorescence scan, primary screen (AID 1107).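 Note: mouse activin A protein probed at 4.33 µg/mL on printed slides; score merges bound-protein fluorescence near 667 nm with spot signal-to-noise.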 To be noted: INHBA, higher = more signal.
The test system of assay [11] is Human papillomavirus type 1a protein E7 (residues 44-93). Briefly: small molecules binding HPV E7 44-93 – biochemical, small-molecule microarray, residues 44-93, 635 nm fluorescence, primary screen (AID 1108).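 Note: E7 fragment applied at 1 µg/mL in TBST for 1 h at 4 C; score combines spot fluorescence with its signal to noise ratio.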 The following applies: fluorescence 635 nm, higher = more signal.
Assay [12] is described as follows: hepatitis C replication reporter changes, two-sided – Huh7 cells, luciferase reporter, HCV replication inhibitor project, primary screen (AID 1109).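 Note: huh7 hepatoma cells harbouring a luciferase neomycin HCV replicon reporter; luciferase luminescence as measure of HCV replicon replication; test concentration not given here.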 To be noted: Huh7 HCV replicon luciferase reporter, 48 h; higher = more signal.
In assay [13] the target is Left-right determination factor 2 (Homo sapiens) (UniProt O00292). The assay is described as follows: small molecules binding LEFTY2 protein – biochemical, small-molecule microarray, 635 nm fluorescence scan, primary screen (AID 1110). The following applies: higher = more signal.
The target of assay [14] is Calmodulin-1 (Homo sapiens) (UniProt P0DP23). The assay is described as follows: small molecules binding calmodulin-1 with EGTA – biochemical, small-molecule microarray, Cy5-labelled CALM1, profiling panel (AID 1111).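 Note: labelled calmodulin applied in Tris saline Tween buffer holding calcium plus EGTA and DTT.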 To be noted: Cy5-CALM1 binding fluorescence, higher = more signal.
For assay [15] the target is unchanged. Briefly: small molecules binding Ca-loaded calmodulin-1 – biochemical, small-molecule microarray, Cy5-labelled CALM1, plus calcium, artefact control for SMM control-protein annotation, profiling panel (AID 1112).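 Note: score merges spot fluorescence with signal to noise from triplicate slides.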 The following applies: Cy5-CALM1 binding fluorescence, higher = more signal.
A short description of assay [16]: probe aWnt5a binding to arrayed compounds – biochemical, biotinylated probe, 635/667 nm fluorescence, primary screen (AID 1113).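 Note: score merges 667 nm fluorescence intensity with signal-to-noise per printed feature.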 The following applies: small-molecule microarray, higher = more signal.
Assay [17] can be described thus: probe aShh binding to arrayed compounds – biochemical, biotinylated probe, 635/667 nm fluorescence, primary screen (AID 1114).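 Note: probe is biotin-labelled aShh protein from a stem cell growth factor screen; measures binding of labelled protein to compounds printed on the slide; score merges feature fluorescence at 667 nm with signal-to-noise.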 The following applies: small-molecule microarray, higher = more signal.
Assay [18] is described as follows: probe aNog binding to arrayed compounds – biochemical, biotinylated probe, 635/667 nm fluorescence, primary screen (AID 1115).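 Note: probe is biotinylated aNog protein used at 0.15 µg/mL for 1 h at 4 C; z-score combines 667 nm fluorescence of each spot with its signal to noise.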 The following applies: small-molecule microarray, higher = more signal.
In assay [19] the target is Torsin-1A-interacting protein 1 (Homo sapiens) (UniProt Q5JTV8). The assay is described as follows: compound microarray binding of lysate hLAP1 – cell lysate, small-molecule microarray, COS7 lysate, 635/667 nm fluorescence, primary screen (AID 1116). To be noted: 635 nm fluorescence, higher = more signal.
For assay [20], the target named is Alpha-bungarotoxin (Bungarus multicinctus) (UniProt P60615). The assay is described as follows: compounds binding labelled alpha-BTX control protein – biochemical, small-molecule microarray, Alexa647 label, 635/667 nm fluorescence, artefact control for SMM control protein annotation, profiling panel (AID 1117). The following applies: alpha-BTX-A647 binding fluorescence, higher = more signal.
Alpha-bungarotoxin (Bungarus multicinctus), sequence (P60615 whole entry, looked up): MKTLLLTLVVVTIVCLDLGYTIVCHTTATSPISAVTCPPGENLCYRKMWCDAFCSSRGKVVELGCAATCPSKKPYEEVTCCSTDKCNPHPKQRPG

Torsin-1A-interacting protein 1 (Homo sapiens), sequence (Q5JTV8 whole entry, looked up): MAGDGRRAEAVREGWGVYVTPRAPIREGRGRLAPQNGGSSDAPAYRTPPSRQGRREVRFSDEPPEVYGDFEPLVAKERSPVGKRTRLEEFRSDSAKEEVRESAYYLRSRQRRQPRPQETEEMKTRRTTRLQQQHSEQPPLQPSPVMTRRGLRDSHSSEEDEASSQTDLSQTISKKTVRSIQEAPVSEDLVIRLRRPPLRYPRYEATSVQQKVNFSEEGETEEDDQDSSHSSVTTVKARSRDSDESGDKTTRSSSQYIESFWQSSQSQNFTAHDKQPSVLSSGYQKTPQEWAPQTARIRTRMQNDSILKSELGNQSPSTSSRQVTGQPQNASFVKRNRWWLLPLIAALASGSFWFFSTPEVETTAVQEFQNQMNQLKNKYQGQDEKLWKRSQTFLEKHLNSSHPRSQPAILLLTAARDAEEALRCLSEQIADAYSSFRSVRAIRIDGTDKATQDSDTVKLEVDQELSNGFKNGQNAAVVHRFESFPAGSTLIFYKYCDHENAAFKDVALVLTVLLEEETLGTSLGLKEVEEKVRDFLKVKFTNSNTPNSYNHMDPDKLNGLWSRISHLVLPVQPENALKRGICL
Fibroblast growth factor 10 (Homo sapiens), sequence (O15520 whole entry, looked up): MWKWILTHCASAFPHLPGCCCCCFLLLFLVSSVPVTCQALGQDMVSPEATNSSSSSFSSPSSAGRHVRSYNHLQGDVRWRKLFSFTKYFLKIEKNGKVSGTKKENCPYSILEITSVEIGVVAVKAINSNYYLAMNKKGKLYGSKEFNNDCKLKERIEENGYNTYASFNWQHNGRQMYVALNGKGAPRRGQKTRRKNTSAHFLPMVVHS
Dickkopf-related protein 1 (Homo sapiens), sequence (O94907 whole entry, looked up): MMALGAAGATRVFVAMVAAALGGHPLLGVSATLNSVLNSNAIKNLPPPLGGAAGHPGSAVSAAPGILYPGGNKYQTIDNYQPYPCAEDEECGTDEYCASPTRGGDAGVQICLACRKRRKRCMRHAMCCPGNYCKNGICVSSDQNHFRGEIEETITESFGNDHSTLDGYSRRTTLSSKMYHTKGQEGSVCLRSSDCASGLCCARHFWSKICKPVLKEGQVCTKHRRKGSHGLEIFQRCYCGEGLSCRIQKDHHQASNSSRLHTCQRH
Follistatin-related protein 3 (Homo sapiens), sequence (O95633 whole entry, looked up): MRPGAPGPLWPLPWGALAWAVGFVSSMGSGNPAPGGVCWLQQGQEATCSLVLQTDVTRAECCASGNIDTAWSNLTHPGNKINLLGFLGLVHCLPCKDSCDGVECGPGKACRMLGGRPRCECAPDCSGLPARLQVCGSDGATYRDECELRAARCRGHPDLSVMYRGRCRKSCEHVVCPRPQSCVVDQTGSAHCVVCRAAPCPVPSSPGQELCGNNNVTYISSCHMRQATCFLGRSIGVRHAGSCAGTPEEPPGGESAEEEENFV
Epidermal growth factor receptor (Homo sapiens), sequence (P00533 whole entry, looked up): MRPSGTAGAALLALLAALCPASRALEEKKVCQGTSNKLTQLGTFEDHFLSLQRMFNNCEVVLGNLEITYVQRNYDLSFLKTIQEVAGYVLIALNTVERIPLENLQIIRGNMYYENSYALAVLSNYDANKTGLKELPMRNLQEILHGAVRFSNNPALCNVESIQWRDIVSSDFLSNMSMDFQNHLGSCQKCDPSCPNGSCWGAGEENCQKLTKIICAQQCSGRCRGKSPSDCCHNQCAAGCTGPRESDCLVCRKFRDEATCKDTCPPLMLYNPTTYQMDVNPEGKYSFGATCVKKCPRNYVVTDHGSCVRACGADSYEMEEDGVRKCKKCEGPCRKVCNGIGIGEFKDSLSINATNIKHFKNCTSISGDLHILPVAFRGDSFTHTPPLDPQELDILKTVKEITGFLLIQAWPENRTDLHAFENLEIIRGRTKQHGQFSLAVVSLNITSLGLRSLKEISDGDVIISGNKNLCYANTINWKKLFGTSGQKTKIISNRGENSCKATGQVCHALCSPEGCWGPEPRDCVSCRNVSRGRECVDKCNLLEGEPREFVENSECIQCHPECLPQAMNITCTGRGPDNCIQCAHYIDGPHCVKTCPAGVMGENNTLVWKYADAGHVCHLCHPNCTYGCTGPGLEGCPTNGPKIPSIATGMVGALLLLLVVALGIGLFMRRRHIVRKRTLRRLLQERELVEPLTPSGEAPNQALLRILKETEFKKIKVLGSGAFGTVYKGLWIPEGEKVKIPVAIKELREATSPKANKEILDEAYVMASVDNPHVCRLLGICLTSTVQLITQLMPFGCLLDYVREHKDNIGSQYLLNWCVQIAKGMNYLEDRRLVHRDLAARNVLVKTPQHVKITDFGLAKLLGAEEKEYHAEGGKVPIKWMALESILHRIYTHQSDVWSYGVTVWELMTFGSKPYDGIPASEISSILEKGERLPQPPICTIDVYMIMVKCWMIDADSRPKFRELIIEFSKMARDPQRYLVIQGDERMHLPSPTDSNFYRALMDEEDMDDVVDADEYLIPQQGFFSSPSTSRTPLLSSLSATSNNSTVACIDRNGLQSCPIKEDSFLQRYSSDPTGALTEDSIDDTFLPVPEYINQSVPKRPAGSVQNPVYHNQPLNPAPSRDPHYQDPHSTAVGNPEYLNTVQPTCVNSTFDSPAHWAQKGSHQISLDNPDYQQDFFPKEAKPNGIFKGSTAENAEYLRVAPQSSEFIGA
Left-right determination factor 2 (Homo sapiens), sequence (O00292 whole entry, looked up): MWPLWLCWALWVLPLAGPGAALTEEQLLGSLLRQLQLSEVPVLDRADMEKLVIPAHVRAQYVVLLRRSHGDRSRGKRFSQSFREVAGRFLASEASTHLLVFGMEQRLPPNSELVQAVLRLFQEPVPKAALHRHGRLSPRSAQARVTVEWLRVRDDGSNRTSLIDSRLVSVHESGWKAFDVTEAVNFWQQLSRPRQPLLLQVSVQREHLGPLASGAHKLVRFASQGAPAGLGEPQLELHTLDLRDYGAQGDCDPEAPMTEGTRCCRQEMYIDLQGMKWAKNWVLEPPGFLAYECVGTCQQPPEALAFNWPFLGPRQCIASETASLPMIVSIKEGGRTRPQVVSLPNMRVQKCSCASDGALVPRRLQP

Take `C=CCOC(=O)[C@H]1[C@@H]2C(=O)O[C@@H](c3ccccc3)[C@@H](c3ccccc3)N2[C@@H](c2ccc(OCCOC(=O)[C@H]3C[C@H]4C(=O)N[C@@H](CCCC[N+](C)(C)C)C(=O)N4[C@H]3c3ccc(O)cc3)cc2)[C@]12C(=O)Nc1ccccc12`: the composite z-score was 1.63 in assay [1]; -0.194 in assay [2]; -0.135 in assay [3]; 0.507 in [5]; -0.112 in [6]; -0.229 in assay [7]. The composite z-score in [8] is 0.563; in assay [9], 0.387; in assay [10], -0.196; in assay [11], 0.411; in [13] it was -0.196; in assay [14], -0.217. Moreover, the composite z-score in assay [15] was -0.687; in assay [16], -0.148; in assay [17] it was 0.0469; in assay [18], -0.32; in [19], 0.569; in assay [20] it was 0.717. Further, the z-score was -1.08 (inactive) in [4] and -0.581 in [12].

Regarding `O=C1OCCC=C[C@H]2OC34C=CCN(CCN5CCOCC5)C(=O)[C@H]3N(CCO)C(=O)[C@@H]4C12` (stereo not given in full), the composite z-score in assay [1] is -0.378; in assay [2] it was -0.507; in assay [3], -0.771; in assay [5], 0.217; in assay [6] it was -0.594; in assay [7], -0.803. Besides, the composite z-score in assay [8] was -0.0836; in assay [9], 0.794; in assay [10], 0.612; in assay [11], -1.74; in assay [13], 0.601; in [14], -1.72. For the same compound, the composite z-score is -1.21 in assay [15]; -0.181 in assay [16]; -0.338 in assay [17]; -0.467 in [18]; 0.0029 in assay [19]; -1.01 in assay [20]. Besides, the z-score is -0.197 (inactive) in [4] and 0.18 in [12].

Regarding `O=C1C2C=CC(C(O)c3ccc(-c4ccccc4)s3)N(Nc3ccccc3F)C2C(=O)N1c1ccccc1` (stereo not given), the composite z-score came out at 0.913 in assay [1]; 1.22 in [2]; 1.27 in assay [3]; 0.772 in assay [5]; 0.806 in assay [6]; 0.247 in assay [7]. Besides, the composite z-score in assay [8] is 0.817; in [9], 0.0154; in [10], 0.948; in [11], 1.37; in [13] it was -0.0452; in [14] it was 1.95. The composite z-score in assay [15] was 1.24; in assay [16] it was -0.0758; in [17], 0.274; in [18], -0.54; in assay [19], 0.599; in assay [20], 1.21. In addition, the z-score is 0.25 (inactive) in assay [4] and 1.78 in assay [12].

For `C=CCC(OC(C)=O)[C@@H]1[C@@H](N(Cc2ccc(-c3cccc(C(F)(F)F)c3)o2)C(=O)Cc2ccc(OC)cc2)c2cc(OCCCO)ccc2N1C(=O)Cc1ccc(OC)cc1` (stereo not given in full), the composite z-score in assay [1] was 0.294; in assay [2], -0.22; in [3], 0.373; in assay [5], -0.593; in assay [6], -1.7; in [7], -0.719. Moreover, the composite z-score in [8] is -0.391; in [9], -0.227; in assay [10], 0.925; in [11] it was -0.641; in assay [13], -0.606; in assay [14], -0.503. The composite z-score is -1.26 in assay [15]; -0.203 in assay [16]; -0.0035 in [17]; -0.196 in [18]; -0.347 in assay [19]; -0.132 in assay [20]. Moreover, the z-score in assay [4] is -1.94 (inactive); in [12], -1.46.

`Cc1ccc(S[C@]2(C(=O)NCCN3CCOCC3)CC(=O)N(C3CCCCC3)[C@@H]2c2ccc(CO)cc2)cc1`: the composite z-score in assay [1] was 1.35; in [2] it was -0.0443; in assay [3], 0.781; in assay [5] it was -0.103; in assay [6], 0.606; in assay [7], -0.551. The composite z-score in assay [8] was 0.181; in assay [9] it was -0.55; in [10], 0.602; in assay [11], 1.29; in assay [13], -0.55; in [14] it was 1.06. The composite z-score in assay [15] is -0.39; in assay [16], -0.0685; in assay [17], -0.186; in assay [18], 0.0373; in assay [19], 0.347; in assay [20], 0.711. The z-score was 0.114 (inactive) in assay [4] and -1.82 in [12].

As for `CN1C(=O)C2C=CC(C(O)C3=C[C@H]4C[C@@H](C3)C4(C)C)N(Nc3ccc([N+](=O)[O-])cc3[N+](=O)[O-])C2C1=O` (stereo not given in full), the composite z-score turned out to be 1.22 in assay [1]; 1.34 in [2]; 1.07 in [3]; 0.721 in assay [5]; 1.28 in assay [6]; 0.21 in assay [7]. Further, the composite z-score in [8] is 0.988; in [9] it was -0.446; in assay [10], 0.844; in [11] it was 1.41; in [13], 0.258; in [14], 1.72. The composite z-score was 0.616 in [15]; 0.0194 in [16]; 0.223 in assay [17]; 0.836 in assay [18]; 0.975 in assay [19]; 1.51 in [20]. Moreover, the z-score in assay [4] was 0.674 (inactive); in [12], -0.474.
